Assay results reported in ChEMBL document CHEMBL3988442, “University of Dundee, Small-Polar-MMV Screening Library” (2021).
For some of these results: Potency and affinity values are given separately.

Columns and labels:
Parameters in all cases: scale not given: direction of the effect not stated beside the values
[1] = biological target: Protein translocase subunit SecA (Escherichia coli (strain K12)) (UniProt P10408); experiment: Assay to Identify E. coli SecA ATPase Inhibitors; assay type: functional; conditions: 30 µM
[2] = biological target: T1, Ubiquitin-activating enzyme e1, putative (Leishmania donovani (strain BPK282A1)) (UniProt E9BSI1); experiment: Leishmania donovani Ubiquitin Activating Enzyme (LdE1); assay type: functional; conditions: 30 µM
T1 sequence (whole entry): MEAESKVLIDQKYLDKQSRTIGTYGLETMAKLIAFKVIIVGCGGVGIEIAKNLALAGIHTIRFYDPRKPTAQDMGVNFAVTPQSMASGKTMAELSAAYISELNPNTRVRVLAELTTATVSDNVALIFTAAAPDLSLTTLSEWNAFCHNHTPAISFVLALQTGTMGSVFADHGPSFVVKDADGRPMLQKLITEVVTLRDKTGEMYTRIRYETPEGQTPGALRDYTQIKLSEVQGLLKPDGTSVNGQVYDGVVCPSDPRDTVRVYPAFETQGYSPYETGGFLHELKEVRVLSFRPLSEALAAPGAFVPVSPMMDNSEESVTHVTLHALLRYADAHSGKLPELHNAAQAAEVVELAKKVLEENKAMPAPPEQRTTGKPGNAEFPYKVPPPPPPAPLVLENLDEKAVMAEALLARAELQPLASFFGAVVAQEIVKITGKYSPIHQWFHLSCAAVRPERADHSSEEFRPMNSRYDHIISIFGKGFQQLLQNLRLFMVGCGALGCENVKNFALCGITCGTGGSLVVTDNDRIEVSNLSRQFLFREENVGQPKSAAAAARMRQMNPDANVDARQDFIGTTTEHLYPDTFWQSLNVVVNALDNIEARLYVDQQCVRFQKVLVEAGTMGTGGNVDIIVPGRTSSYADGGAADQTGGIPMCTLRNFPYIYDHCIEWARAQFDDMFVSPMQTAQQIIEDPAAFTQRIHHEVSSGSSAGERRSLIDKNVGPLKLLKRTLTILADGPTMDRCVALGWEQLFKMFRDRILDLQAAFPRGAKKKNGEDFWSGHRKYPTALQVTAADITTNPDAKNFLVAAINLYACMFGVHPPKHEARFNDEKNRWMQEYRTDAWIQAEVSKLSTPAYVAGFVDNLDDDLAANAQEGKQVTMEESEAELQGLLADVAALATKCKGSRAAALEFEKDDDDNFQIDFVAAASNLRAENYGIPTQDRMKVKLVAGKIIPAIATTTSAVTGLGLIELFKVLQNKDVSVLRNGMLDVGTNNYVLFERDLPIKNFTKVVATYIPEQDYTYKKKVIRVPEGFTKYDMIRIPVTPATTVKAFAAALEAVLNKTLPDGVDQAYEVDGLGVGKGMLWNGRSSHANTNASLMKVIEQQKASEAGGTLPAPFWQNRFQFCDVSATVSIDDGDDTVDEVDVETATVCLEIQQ

[3] = biological target: AMP-activated protein kinase, AMPK (Homo sapiens) (UniProt P54646+O43741+P54619+Q9UGJ0+Q9Y478+Q13131+Q9UGI9); experiment: AMP-dependent Kinase enzyme assay. An in vitro enzyme assay that detects ADP turnover that is directly proportional to AMPK activity. This uses naive AMPK that is activated during the assay with MK-8722; assay type: functional; conditions: 30 µM
[4] = biological target: Sialic acid-binding Ig-like lectin 9 (Homo sapiens) (UniProt Q9Y336); experiment: Hs-Siglec9 ALPHAscreen SOP 20170721; conditions: 10 µM
[5] = tested on: Trypanosoma cruzi; experiment: Trypanosoma cruzi phosphomannomutase and mannose-1-phosphate guanylyltransferase assay; assay type: functional; conditions: 10 µM
[6] = biological target: T2, Arginase-2, mitochondrial (Homo sapiens) (UniProt P78540); experiment: in vitro enzyme assay to detect the production of urea directly proportional to the activity of Arginase II; assay type: functional; conditions: 33.3 µM; note: in the data most compounds retested in dose-response had high values
T2 sequence (whole entry): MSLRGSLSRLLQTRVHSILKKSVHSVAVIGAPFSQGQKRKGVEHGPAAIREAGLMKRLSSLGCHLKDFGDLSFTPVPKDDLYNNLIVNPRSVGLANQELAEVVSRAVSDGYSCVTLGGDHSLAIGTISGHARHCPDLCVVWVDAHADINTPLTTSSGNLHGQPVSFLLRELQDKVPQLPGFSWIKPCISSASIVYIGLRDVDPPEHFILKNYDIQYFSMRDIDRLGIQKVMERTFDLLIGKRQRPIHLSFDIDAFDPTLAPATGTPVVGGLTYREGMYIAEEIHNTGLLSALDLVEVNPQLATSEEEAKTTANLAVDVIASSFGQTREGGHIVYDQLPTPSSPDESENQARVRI

[7] = biological target: T3, Proteasome subunit beta (Trypanosoma cruzi) (UniProt O96673); experiment: Trypanosoma cruzi proteasome chymotrypsin-like activity (TcProtChymo) assay.; note: in the data most compounds retested in dose-response had high values; assay type: functional; conditions: 9.37 µM
T3 sequence (whole entry): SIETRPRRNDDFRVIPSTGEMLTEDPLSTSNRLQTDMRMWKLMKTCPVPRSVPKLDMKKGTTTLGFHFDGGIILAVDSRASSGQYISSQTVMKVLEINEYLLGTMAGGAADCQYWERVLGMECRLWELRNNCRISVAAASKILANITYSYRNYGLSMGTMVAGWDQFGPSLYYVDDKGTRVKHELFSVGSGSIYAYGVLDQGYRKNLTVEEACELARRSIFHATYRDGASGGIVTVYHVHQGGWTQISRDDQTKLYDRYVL

[8] = species: Homo sapiens; experiment: To identify inhibition of the IFN signalling (Jak-Stat) pathway via expression of an eGFP reporter gene under the control of an IFN-stimulated response element (ISRE) containing MxA promoter.; assay type: functional; conditions: 30 µM
[9] = biological target: T4, Tyrosyl-tRNA synthetase, putative (Trypanosoma cruzi (strain CL Brener)) (UniProt Q4DSP6); experiment: Trypanosoma cruzi tyrosyl tRNA synthetase (TcYRS) _High Tyrosine SOP; assay type: functional; conditions: 30 µM; note: in the data most compounds retested in dose-response had high values
T4 sequence (whole entry): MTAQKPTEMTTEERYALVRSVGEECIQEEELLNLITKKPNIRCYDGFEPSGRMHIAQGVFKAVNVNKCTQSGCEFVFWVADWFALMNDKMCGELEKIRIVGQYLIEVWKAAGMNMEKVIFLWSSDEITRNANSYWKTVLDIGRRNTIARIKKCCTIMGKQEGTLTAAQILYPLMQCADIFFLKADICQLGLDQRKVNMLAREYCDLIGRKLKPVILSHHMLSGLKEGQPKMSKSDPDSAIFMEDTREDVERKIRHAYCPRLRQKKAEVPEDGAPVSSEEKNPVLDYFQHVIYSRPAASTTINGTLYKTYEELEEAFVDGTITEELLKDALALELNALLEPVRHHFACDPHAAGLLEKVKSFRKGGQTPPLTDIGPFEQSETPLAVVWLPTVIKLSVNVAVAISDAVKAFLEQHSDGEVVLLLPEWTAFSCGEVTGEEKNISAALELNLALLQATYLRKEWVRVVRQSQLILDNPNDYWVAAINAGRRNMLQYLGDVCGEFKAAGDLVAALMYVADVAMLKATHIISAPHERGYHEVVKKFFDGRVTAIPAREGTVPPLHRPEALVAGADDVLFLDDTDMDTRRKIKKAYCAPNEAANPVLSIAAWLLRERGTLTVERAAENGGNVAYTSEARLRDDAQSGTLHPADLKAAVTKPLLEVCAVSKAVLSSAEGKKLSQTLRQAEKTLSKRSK

[10] = biological target: T4, Tyrosyl-tRNA synthetase, putative (Trypanosoma cruzi (strain CL Brener)); experiment: Trypanosoma cruzi tyrosyl tRNA synthetase (TcYRS) SOP; assay type: functional; conditions: 30 µM
[11] = biological target: Chromo domain-containing protein 1 (Saccharomyces cerevisiae (strain ATCC 204508 / S288c) (Baker's yeast)) (UniProt P32657); experiment: ScCHD-1 Enzyme Inhibition Assay; assay type: functional; conditions: 30 µM; note: in the data most compounds retested in dose-response had high values
Chromo domain-containing protein 1 (Saccharomyces cerevisiae (strain ATCC 204508 / S288c) (Baker's yeast)), sequence (P32657 whole entry, the tested form may be a part): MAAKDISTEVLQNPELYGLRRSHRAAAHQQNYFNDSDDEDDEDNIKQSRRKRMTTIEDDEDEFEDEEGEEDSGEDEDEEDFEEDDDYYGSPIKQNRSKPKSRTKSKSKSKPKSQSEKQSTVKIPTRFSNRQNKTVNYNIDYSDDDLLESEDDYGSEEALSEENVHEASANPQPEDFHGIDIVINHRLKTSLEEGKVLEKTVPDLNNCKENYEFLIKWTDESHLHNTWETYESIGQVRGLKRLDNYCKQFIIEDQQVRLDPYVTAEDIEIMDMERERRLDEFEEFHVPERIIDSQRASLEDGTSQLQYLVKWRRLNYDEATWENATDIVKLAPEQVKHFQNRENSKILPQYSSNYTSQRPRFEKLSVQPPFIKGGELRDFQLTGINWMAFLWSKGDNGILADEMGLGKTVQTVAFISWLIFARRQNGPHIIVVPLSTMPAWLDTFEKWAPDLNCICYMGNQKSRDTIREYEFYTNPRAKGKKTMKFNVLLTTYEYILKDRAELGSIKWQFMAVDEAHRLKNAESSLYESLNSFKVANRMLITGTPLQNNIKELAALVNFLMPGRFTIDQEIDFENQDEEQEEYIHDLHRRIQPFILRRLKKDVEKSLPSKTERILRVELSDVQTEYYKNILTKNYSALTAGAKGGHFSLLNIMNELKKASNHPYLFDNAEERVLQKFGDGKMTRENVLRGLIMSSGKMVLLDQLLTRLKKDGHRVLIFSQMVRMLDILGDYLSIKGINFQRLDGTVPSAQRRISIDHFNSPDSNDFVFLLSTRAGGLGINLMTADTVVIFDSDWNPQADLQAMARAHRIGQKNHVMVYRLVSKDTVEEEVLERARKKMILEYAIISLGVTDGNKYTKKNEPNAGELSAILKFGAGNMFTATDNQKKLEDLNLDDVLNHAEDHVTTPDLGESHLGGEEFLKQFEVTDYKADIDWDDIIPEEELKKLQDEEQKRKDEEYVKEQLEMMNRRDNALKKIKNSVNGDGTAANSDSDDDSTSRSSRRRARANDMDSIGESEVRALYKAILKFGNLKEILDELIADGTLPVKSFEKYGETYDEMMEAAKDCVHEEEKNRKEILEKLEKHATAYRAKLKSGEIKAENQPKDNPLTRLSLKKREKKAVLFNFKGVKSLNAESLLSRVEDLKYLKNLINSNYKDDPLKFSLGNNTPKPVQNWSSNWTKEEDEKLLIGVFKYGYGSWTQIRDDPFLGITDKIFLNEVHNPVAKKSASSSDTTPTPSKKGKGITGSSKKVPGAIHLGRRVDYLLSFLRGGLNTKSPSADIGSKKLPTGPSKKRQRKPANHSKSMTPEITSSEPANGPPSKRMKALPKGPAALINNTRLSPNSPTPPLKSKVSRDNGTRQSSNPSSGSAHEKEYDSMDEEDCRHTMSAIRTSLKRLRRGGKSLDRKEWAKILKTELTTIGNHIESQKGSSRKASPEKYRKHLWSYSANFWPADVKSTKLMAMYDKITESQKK

Sialic acid-binding Ig-like lectin 9 (Homo sapiens), sequence (Q9Y336 whole entry): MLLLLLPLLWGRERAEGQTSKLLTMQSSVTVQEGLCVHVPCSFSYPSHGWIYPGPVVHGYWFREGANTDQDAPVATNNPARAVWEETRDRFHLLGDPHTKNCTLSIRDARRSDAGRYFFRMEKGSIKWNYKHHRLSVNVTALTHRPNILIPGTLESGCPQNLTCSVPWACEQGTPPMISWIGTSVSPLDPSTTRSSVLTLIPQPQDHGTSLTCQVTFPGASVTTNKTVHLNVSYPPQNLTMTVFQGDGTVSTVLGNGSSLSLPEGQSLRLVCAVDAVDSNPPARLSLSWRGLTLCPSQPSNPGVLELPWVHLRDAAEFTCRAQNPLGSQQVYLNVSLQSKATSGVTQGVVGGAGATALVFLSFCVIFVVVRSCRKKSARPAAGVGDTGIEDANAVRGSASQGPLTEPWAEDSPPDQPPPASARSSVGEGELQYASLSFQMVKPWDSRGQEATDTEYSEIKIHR
Protein translocase subunit SecA (Escherichia coli (strain K12)), sequence (P10408 whole entry): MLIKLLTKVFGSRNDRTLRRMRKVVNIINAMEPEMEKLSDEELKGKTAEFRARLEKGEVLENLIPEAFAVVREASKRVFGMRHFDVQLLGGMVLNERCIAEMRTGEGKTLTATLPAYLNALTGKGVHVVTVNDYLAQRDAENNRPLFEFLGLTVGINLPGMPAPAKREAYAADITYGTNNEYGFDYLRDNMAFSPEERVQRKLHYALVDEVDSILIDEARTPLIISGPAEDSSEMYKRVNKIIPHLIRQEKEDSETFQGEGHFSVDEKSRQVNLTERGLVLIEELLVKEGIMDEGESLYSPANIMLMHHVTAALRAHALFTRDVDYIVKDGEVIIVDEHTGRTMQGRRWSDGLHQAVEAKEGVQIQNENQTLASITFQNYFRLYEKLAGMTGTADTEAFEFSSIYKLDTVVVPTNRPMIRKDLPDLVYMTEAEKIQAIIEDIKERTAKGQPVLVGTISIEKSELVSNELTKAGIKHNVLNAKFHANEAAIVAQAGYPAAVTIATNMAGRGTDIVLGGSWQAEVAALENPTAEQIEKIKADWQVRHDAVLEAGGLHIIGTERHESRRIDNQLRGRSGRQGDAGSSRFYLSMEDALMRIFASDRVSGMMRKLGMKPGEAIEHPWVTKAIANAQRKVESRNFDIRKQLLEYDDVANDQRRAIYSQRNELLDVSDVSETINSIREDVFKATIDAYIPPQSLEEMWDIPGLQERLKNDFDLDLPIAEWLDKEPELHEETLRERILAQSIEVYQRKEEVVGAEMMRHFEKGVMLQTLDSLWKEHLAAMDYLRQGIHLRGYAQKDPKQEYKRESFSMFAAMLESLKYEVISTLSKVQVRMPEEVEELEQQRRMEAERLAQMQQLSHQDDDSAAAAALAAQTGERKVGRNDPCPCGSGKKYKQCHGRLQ

| SMILES | Percent Effect [1] | Percent Effect [2] | Percent Effect [3] | Percent Effect [4] | Percent Effect [5] | Percent Effect [6] | Percent Effect [7] | Percent Effect [8] | Percent Effect [9] | Percent Effect [10] | Percent Effect [11] |
| --- | --- | --- | --- | --- | --- | --- | --- | --- | --- | --- | --- |
| Cc1c(C2CCCN(C(=O)C3CC3)C2)n2c(nc1=O)CCC2 (configuration not stated) | -7.83% | 23% | 2.41% | -4.63% | -0.593% | 0.232% | 15.4% | 3.94% | 4.3% | 11.7% | -11% |
| CCCc1nnsc1C(=O)NCC1CCN(S(C)(=O)=O)CC1 | -4.49% | 16.4% | -9.31% | 9.94% | 1.57% | 0.455% | 20.1% | 9.73% | 7.53% | 17.5% | -6.78% |
| CC1CN(C(=O)CN(Cc2ccccc2Br)C2CC2)CCO1 (configuration not stated) | -1.13% | 0% | 4.5% | 0.479% | 3.82% | -3.16% | -4.77% | 13.8% | 3.81% | 7.06% | -7.55% |
| Cc1ccc(CN2CCC3(CC2)CC(c2cccnc2)CO3)s1 (configuration not stated) | -5.83% | 5.41% | 1.22% | -3.96% | 0% | 7.08% | 4.65% | 0.622% | 8.91% | 11% | -2.92% |
| Cc1nn(C)c(C)c1CCC(=O)N1CCCC1Cn1cccn1 (configuration not stated) | -4.71% | -2.7% | 5.43% | -1.49% | -3.52% | 2.08% | 3.63% | -0.691% | 1.98% | 11% | 1.96% |
| COc1ccc(C(=O)NCCc2nnc3ccccn23)c(OC)c1 | -6.68% | 5.2% | 5.94% | -6.61% | -7.93% | -3.16% | 13.5% | 13% | 0% | 2.35% | -16.9% |
| O=C(Cc1cccc(F)c1)NCCNCc1cccc(O)c1 | -1.42% | -5.2% | 13.5% | 6.95% | 0.749% | 3.56% | -0.169% | 3.07% | 8.74% | 12.2% | -4.75% |
| Cc1nn(C)c(N2CCOCC2)c1CNCc1ccc(Cl)s1 | -3.24% | 10.4% | 2.59% | -1.94% | 2.06% | 1.9% | 9.62% | 11.3% | 11.4% | 25.9% | -8.79% |
| O=C1NCCN1C1CCCN(Cc2coc(-c3ccc(F)cc3)n2)C1 (configuration not stated) | -10.2% | -8.11% | -13.5% | 25.4% | 10.9% | -1.29% | 0.898% | 57.5% | 5.94% | 15.8% | -6.73% |
| COc1ccccc1OCC(=O)NCC(O)(c1ccccc1)C1CC1 (configuration not stated) | -4.08% | 13.7% | -8.54% | 17% | 2.74% | 0.909% | 14% | 7.48% | 8.6% | 15% | -5.98% |
| CCOc1cc(F)ccc1NS(=O)(=O)c1cc(C)c(C(=O)O)s1 | -9.09% | 8.11% | -10.6% | 28.9% | 4.59% | 0.248% | 8.15% | -8.12% | -5.38% | -1.24% | -11.4% |
| CCOCCn1nc(C)cc1C(=O)N1CCOCC(CO)C1 (configuration not stated) | -2.3% | 18.9% | 0.311% | 24.4% | 7.14% | 31.9% | 22.1% | 1.44% | 3.7% | 12.2% | -10.6% |
| O=C(NCCCOCC1CC1)Nc1cccnc1N1CCOCC1 | -3.08% | 2.7% | -5.79% | 0.4% | -5.27% | -1.67% | 21.1% | 10.8% | -21.8% | 3.66% | 14.9% |
| Cc1nnc(N2CC[C@H](OCC3CC3)[C@@H](Cc3ccccc3)C2)s1 | -2.17% | -5.33% | 8.54% | 9.81% | 5.99% | -31.7% | 7.01% | -7.72% | 0% | 5% | -3.2% |
| N#CC(Sc1nnnn1C1CCOCC1)C1CCCCC1 (configuration not stated) | -4.28% | 2.67% | 0.0297% | 9.31% | -5.55% | 0.521% | 7.32% | -0.799% | 3.83% | 6.17% | -4.6% |
| CCN1CCN(C(=O)c2ccn(C)c(=O)c2)CC1 | -1.02% | 6.33% | 3.55% | -4.57% | -4.62% | -1.07% | 11.8% | 21.1% | 4.17% | -5.06% | -16.7% |
| Cc1cccc(-c2noc(CN3CCC(N4CCNC4=O)CC3)n2)c1 | -6.31% | 13% | 4.11% | 4.47% | 0.374% | -1.78% | -2.2% | 21.5% | 7.77% | 12.2% | -3.52% |
